# Results as given in PubChem BioAssay AID2161 (National Center for Advancing Translational Sciences (NCATS), 2009).
# “And” between values parts separate entries of the source, which are not always exact repeats. Equal values may be shown once. The list shows a part of the results. The source made the active and inactive calls. Calls follow the shape of the dose curve; as a rule, active = well fitted inhibition curve with a large enough effect; inactive = no such curve, though single readings can be large or run the other way.
# Target: Papain (Carica papaya) (UniProt P00784)
# Sequence (P00784 whole entry, looked up): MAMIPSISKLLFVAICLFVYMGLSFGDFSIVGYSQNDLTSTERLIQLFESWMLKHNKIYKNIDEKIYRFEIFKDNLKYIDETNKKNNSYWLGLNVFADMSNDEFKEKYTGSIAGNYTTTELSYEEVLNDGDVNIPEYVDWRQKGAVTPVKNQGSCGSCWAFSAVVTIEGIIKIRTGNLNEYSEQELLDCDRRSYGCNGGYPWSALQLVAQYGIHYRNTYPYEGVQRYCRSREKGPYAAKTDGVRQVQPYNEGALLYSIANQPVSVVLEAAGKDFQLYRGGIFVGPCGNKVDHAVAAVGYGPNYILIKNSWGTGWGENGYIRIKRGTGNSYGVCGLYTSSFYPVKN
# Assay: qHTS Assay for Inhibitors of Papain: Counterscreen for Cruzain Assay
# Conditions: purified papain, Z-FR-AMC fluorescence cleavage; max response, negative = inhibition: active compounds read low
# Excerpt: Assay Provider: Shoichet, Brian; University of California, San Fancisco Screening Center PI: Austin, C.P. Screening Center: NIH Chemical Genomics Center [NCGC] The following papain assay is a counterscreen for a related protein cruzain (AID: 1478). Cruzain is a cysteine protease from the tropical parasite Trypanosoma cruzi. Activity against papain was used to help prioritize chemical series active against cruzain. Papain is a closely related cysteine protease known to utilize the same Z-FR-AMC fluorogenic substrate as cruzain. The fluorogenic assay used for cruzain was utilized here as well, with the exception of the reducing agent, which was 5 mM cystein here instead of DTT. Fluorogenic coumarin-based Z-FR-AMC substrate was used; proteolytic cleavage releases AMC, whose fluorescence is measured at 360 nm excitation and 450 nm emission. Purified papain was supplied by the labs of Profs. James McKerrow and Brian Shoichet, UC San Francisco. This assay had 0.01% Triton X-100 concentration.
# Buffer: 100 mM Sodium Acetate, pH 5.5, 5 mM DTT, Triton X-100 concentration: 0.01%. Reagents/Controls: Buffer in columns 3 and 4 as negative control (no enzyme). Substrate solution: 2 uM final concentration of Z-FR-AMC (catalog number I-1160, Bachem) dispensed throughout the plate. Enzyme: 12 nM Papain final concentration. Assay Steps: Three uL of enzyme or buffer were dispensed to 1536-well Greiner black solid bottom plates. Compounds and controls (23 nL) were transferred via Kalypsys PinTool. The plates were incubated for 15 min at room temperature, and then 1 uL of substrate solution was added to start the reaction. The plates were immediately transferred to and read 4 times every 30 seconds for 2 min on ViewLux High-throughput CCD imager (Perkin-Elmer) using 360 nm excitation and 450 nm emission fluorescence protocol. The fluorescence intensity difference between the third and the first time points (time lapse of 60 seconds) was used to compute reaction progress. Data was normalized to neutral (no compound) and negative (no enzyme) controls.
# Also: nearly all actives have a fitted effect of over 35% in size.
# 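For max response, negative = inhibition in this document: 0% = no-compound wells and -100% = no-enzyme wells.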
# Potency is read from the fitted curve at half-maximal effect.
SMILES,"max response, negative = inhibition",Potency
c1ccc2cc3c(NCCN4CCOCC4)ccnc3cc2c1,-50.2% (inactive),–
CCN(CC)c1nc(C#N)nc(OC)n1,–,5.01 µM (active)
CCCCNC(=O)Cn1c(SCc2cccc(Cl)c2)nc2ccncc21,-12% (inactive),–
O=C(OCN1C(=O)c2ccccc2C1=O)/C(=C\c1ccco1)NC(=O)c1ccccc1,-35.6% (inactive),–
N#Cc1nc(N)nc(N(c2ccccc2)c2ccccc2)n1,–,8.91 µM (active) and 11.2 µM (active)
N#Cc1nc(Nc2cc(F)cc(Cl)c2)nc(NC2CCCC2)n1,–,1.12 µM (active)
C=CCNC(=O)c1ccc2nc(-c3ccco3)c(-c3ccco3)nc2c1,-64.7% (inactive),–
Cc1ccc(SCCC(=O)OCC(=O)Nc2ncc(Cl)cc2Cl)cc1,-6.29% (inactive),–
CC(C)C[C@H](NC(=O)[C@@H]1O[C@H]1C(=O)O)C(=O)NCCCCN=C(N)N,–,0.01 µM (active)
N#Cc1nc(Nc2cccc(Cl)c2)nc(NC2CCCC2)n1,–,0.891 µM (active)
Cc1ccc(-c2c3c(=O)n(C)c(=O)n(C)c3cn2-n2cnnc2)cc1,–,28.2 µM (active)
CCc1ccc(OCCCn2c(CCCNC(=O)C3CCCCC3)nc3ccccc32)cc1,-1.28% (inactive),–
O=C1OC(/C=C/c2ccccc2)=NC/1=C/c1ccco1,-2.34% (inactive),–
Cn1c(C(=O)NCCN2CCc3ccccc3C2)cc2c(=O)[nH]c3ccccc3c21,-20.9% (inactive),–
C=CC(=O)c1ccc2ccccc2c1,–,12.6 µM (active)
